Drawing on ChEMBL document CHEMBL3433997, “St. Jude Leishmania screening dataset” (2016), this text covers inhibition for 33 molecules.

For orientation: inhibition means the relative decrease from the control value, in per cent.

Assay type in all cases: functional
The target in experiment [1] is Solute carrier family 2, facilitated glucose transporter member 1 (Homo sapiens) (UniProt P11166). As to the kind of experiment: ST_JUDE_LEISH: Cytotoxicity at 2uM final concentration against transgenic Leishmania Mexicana promastigotes LmGLUT1 that are glucose transport deficient and complemented with the human glucose transporter GLUT1. Activity is measured by DNA content using SYBR green in vitro.

For experiment [2], the target named is Hexose transporter 1 (Plasmodium falciparum) (UniProt O97467). As to the kind of experiment: ST_JUDE_LEISH: Cytotoxicity at 2uM final concentration against transgenic Leishmania Mexicana promastigotes LmPfHT that are glucose transport deficient and complemented with the Plasmodium falciparum hexose transporter. Activity is measured by DNA content using SYBR green in vitro.

The target of experiment [3] is Glucose transporter (Leishmania mexicana) (UniProt O61059). Put plainly: ST_JUDE_LEISH: Cytotoxicity at 2uM final concentration against transgenic Leishmania Mexicana promastigotes LmGT2 that are glucose transport deficient and complemented with the L. Mexicana glucose transporter 2. Activity is measured by DNA content using SYBR green in vitro.

Sequence of Solute carrier family 2, facilitated glucose transporter member 1 (Homo sapiens) (P11166 whole entry): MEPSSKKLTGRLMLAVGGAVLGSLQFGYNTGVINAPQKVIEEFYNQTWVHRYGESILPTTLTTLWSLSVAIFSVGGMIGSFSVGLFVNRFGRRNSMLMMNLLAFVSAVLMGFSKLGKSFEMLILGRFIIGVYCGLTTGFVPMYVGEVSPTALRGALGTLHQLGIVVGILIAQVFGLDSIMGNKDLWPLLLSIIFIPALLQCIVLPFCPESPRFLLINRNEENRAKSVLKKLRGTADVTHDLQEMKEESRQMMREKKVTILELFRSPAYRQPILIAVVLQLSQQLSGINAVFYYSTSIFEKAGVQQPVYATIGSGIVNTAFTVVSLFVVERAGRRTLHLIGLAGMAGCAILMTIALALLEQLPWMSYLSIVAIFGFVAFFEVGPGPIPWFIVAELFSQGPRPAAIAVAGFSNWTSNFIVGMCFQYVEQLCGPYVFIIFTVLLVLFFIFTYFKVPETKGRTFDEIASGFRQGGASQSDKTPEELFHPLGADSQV

`CS(=O)(=O)c1ccc(-c2cnc(N)c(-c3cccc(CO)c3)c2)cc1`: the inhibition turned out to be 3.95% in experiment [1], 3.16% in experiment [2] and 4.32% in experiment [3].
Consider `CC(C)C1C(=O)N(S(C)(=O)=O)C2CCN(C(=O)c3ccc(CN4CCCCC4)c([N+](=O)[O-])c3)C12` (centres undefined), for which the values for the inhibition in experiment [1], in experiment [2] and in experiment [3] were 3.87%, 4.49% and -1.4%, respectively.
With `CNC(=O)c1ccc(/C=C/C(=O)N2CCc3ccc(-c4ccccc4)cc3C2c2cccc(C(F)(F)F)c2)cc1` (centres undefined), the inhibition in experiment [1] was 2.29%; in experiment [2], -0.01%; in experiment [3] it was 0.99%.
For `CCCCCN1CCC(NS(=O)(=O)c2cccc(C(=O)Nc3cccc(C(F)(F)F)c3)c2)C1` (centres undefined) the same measures were 1.68%, 1.1% and 4.07%.
Turning to `CCCOc1ccc(C=C(CC(=O)O)c2nc3ccccc3s2)cc1OCC`, the values for the inhibition in experiment [1], in experiment [2] and in experiment [3] were 2.27%, 2.53% and -7.54%, respectively.
As to `CCc1c[nH]c2c(N3CCCCS3(=O)=O)cc(C(=O)N[C@@H](Cc3ccccc3)[C@H](O)CNCc3cccc(OC)c3)cc12`, the inhibition is 0.82% in experiment [1], -0.07% in experiment [2] and -0.23% in experiment [3].
Take `Cc1nc(-c2nc(N3CCOCC3)ncc2-c2ccsc2)sc1C`: the inhibition in experiment [1] is -1.47%; in experiment [2], -0.4%; in experiment [3], 1.4%.
For `Cc1cc(OCCCN2CCCCC2)ccc1NC(=O)COc1ccc(Cl)cc1C(=O)c1cc(Cl)cc(C#N)c1` the same measures were 60.8%, 19.1% and 5.79%.
The corresponding values for `COc1cc2c(cc1OC)CN(CCCCc1ccc(NC(=O)c3cc(Cl)cc(Cl)c3)cc1)CC2` are 4.58%, 4.95% and -0.56%.
The corresponding values for `CCOc1ccc2nc(N(CCCn3ccnc3)C(=O)C=Cc3cccs3)sc2c1` are 3.54%, 2.73% and -8.76%.
For `Cc1c(Cl)cccc1N=C(S)NN=Cc1ccccn1`, the inhibition is 1.43% in experiment [1], 2.56% in experiment [2] and -0.2% in experiment [3].
Regarding `O=C(Nc1ccc(F)cc1)NC1CCN(c2ccnc3ccccc23)C1` (centres undefined), the inhibition in experiment [1] turned out to be 3.76%; in experiment [2], 3.71%; in experiment [3] it was 3.79%.
Regarding `c1ccc2c(C3CCN(CCCCOc4ccc5c(c4)CCN(CC4CC4)CC5)CC3)c[nH]c2c1`, the inhibition is 70.5% in experiment [1], 43.6% in experiment [2] and 6.07% in experiment [3].
Consider `Nc1ccc(-c2csc(Nc3ccncc3)n2)cc1`, for which the inhibition in experiment [1] is 2.7%; in experiment [2], 1.93%; in experiment [3], 2.21%.
On to `N#Cc1ccc(C(=O)NC2CCN(CCCCCNC(=O)/C=C/c3ccc(Cl)c(Cl)c3)CC2)cc1`, for which the inhibition was 0.08% in experiment [1], 1.46% in experiment [2] and -1.31% in experiment [3].
For the molecule `Fc1ccc2c(NN=Cc3ccccc3F)ccnc2c1`, the inhibition in experiment [1] was 0.28%; in experiment [2], -0.28%; in experiment [3] it was 0.43%.
As to `CCN(CC)CCN(Cc1ccc(-c2ccc(C(F)(F)F)cc2)cc1)C(=O)Cn1c(CCc2cccc(F)c2F)nc(=O)c2cc(F)c(F)cc21`, the inhibition was determined as 9.33% in experiment [1], 7.63% in experiment [2] and 9.47% in experiment [3].
`Cc1cccc2nc(-c3ccc(-c4cccc(NC(=O)Nc5ccc6c(c5)OCO6)c4)cc3)[nH]c12`: the values for the inhibition in experiment [1], in experiment [2] and in experiment [3] were 2.61%, 4.13% and 3.3%, respectively.
In the case of `Cc1cc(NC(=O)Nc2cccc(N(C)C)c2)c2ccccc2n1`, the values for the inhibition in experiment [1], in experiment [2] and in experiment [3] were 2.29%, 2.59% and 1.12%, respectively.
`CNC(=O)C1Cc2c([nH]c3cc(Cl)ccc23)C2(CCN(CCc3ccccc3)CC2)N1` (centres undefined): the inhibition is 0.42% in experiment [1], 1.39% in experiment [2] and 1.5% in experiment [3].
As for `O=C(Nc1cccc(-c2nc3ccccc3s2)c1)c1ccccc1[N+](=O)[O-]`, the inhibition was 0.94% in experiment [1], -0.02% in experiment [2] and -0.15% in experiment [3].
For the molecule `COc1ccc2nccc(NC(=O)C3CCC(NCc4cnc(SC)c([N+](=O)[O-])c4)CC3)c2n1` (centres undefined), the inhibition amounted to 10.5% in experiment [1], 10.3% in experiment [2] and 20.7% in experiment [3].
With `COc1cc(CCNC(=N)/C=C/c2ccc(Cl)cc2)ccc1Cl`, the inhibition was 2.51% in experiment [1], 2.01% in experiment [2] and -0.39% in experiment [3].
For `Cc1cc(CN2CCC(Nc3ncc(-c4ccsc4)c4nc(C(F)(F)F)ccc34)CC2)no1` the same measures were 5.49%, 6.03% and 5.5%.
Turning to `COc1cccc(C=Cc2nc(=O)c3ccccc3o2)c1OC`, the values for the inhibition in experiment [1], in experiment [2] and in experiment [3] were 4.18%, 0.32% and 0.45%, respectively.
On to `CNc1ccc(CNCc2ccc(-c3ccc(-c4nc5cc(C(F)(F)F)ccc5[nH]4)s3)cc2)cc1`, for which the inhibition in experiment [1] was 2.19%; in experiment [2], 0.49%; in experiment [3], -0.01%.
Consider `CC(C)(C)OC(=O)NCc1ccc(Nc2nnc(-c3cccc(OCC(=O)NCc4cc(C(F)(F)F)cc(C(F)(F)F)c4)c3)o2)cc1`, for which the inhibition was found to be 0.8% in experiment [1], 1.63% in experiment [2] and 1.12% in experiment [3].
As to `NC1=NC(c2ccccc2)N(OCc2ccccc2)C(N)=N1` (centres undefined), the inhibition in experiment [1] worked out at 0.52%; in experiment [2], 0.08%; in experiment [3], 0.06%.
Consider `COc1ccc(NC(=O)/C=C/c2ccccc2Cl)cc1OCCN1CCC(N2CCCCC2)CC1`, for which the values for the inhibition in experiment [1], in experiment [2] and in experiment [3] were 7.74%, 7.17% and 7.17%, respectively.
Regarding `CCc1ccc(NC(=O)c2ccc(CN3CCCN(Cc4ccc(C)s4)CC3)cc2)cc1`, the inhibition in experiment [1] came to 3.79%; in experiment [2], 5.06%; in experiment [3], 2.95%.
With `CCCCCCOc1ccc(C(=O)NCCCC2CCN(CCCCCNC(=O)C=Cc3ccc(Cl)c(Cl)c3)CC2)cc1`, the inhibition turned out to be 2.75% in experiment [1], 4.46% in experiment [2] and 3.91% in experiment [3].
With `Nc1ccc(-c2ccc3ccnc(N)c3c2)cn1`, the inhibition is 1.94% in experiment [1], -1.53% in experiment [2] and 2.84% in experiment [3].
As to `NC(=O)c1cccc(CNCc2ccc(-c3cccc(-c4nc5ccccc5[nH]4)c3)cc2)c1`, the inhibition turned out to be 5.8% in experiment [1], 5.87% in experiment [2] and 5.4% in experiment [3].
